Inconclusive results are not listed. A call without a number means that no potency is given here. A structure can be active in one record and inactive in another. Active and inactive are the calls of the source. Calls come from the whole dose curve; as a rule, active = well fitted activation curve with a large enough effect in the repeat runs; inconclusive = weak or mixed curves; inactive = flat fitted curve, though single readings scatter.

This note sets out measurements from PubChem BioAssay (Tox21).
Potency is the fitted concentration of half-maximal effect.

The test is described as follows: A CellTox Green Cytotoxicity Assay to monitor cytotoxicity in HEK293 cells - 32 hour (AID 1224881). Note: nearly all actives have a fitted effect of over 40% in size. The note with it: CellTox Green fluorescence; series mostly up to 76.8 µM; cytotoxicity increase: at the top concentration. From the text:
National Center for Advancing Translational Sciences [NCATS]
NIH Chemical Genomics Center [NCGC]
U.S. Environmental Protection Agency [EPA]
National Institutes of Environmental Health Sciences [NIEHS]
National Toxicology Program [NTP]
Cell-based models are critical for drug discovery. Determining the natural cytotoxic effects resulting from test compounds is an essential research activity. A CellTox Green Cytotoxicity Assay to monitor cytotoxicity in real time of continues cell culture during 40 hours of the compound treatment was used to screen Tox21 10K library compounds in Hek293 cells. CellTox Green Cytotoxicity Assay is a nonlytic, homogeneous, biofluorescent method to measure cytotoxicity in cell culture after experimental manipulation. The assay system uses a proprietary asymmetric cyanine dye that is excluded from viable cells but preferentially stains the dead cell's DNA. […] Viable cells produce no appreciable increases in fluorescence. Therefore, the fluorescence signal produced by the binding interaction with dead cell DNA is proportional to cytotoxicity.
The mixture of Hek293 cell suspension and reagents were dispensed at 600cells/6 ul/well in 1536-well tissue culture treated black solid bottom plates using a Multidrop dispenser. After the assay plates were incubated at a 37 C/5% CO2 incubator for 5 hours, 23 nL of compounds dissolved in DMSO, positive and negative controls was transferred to the assay plate by a pintool work station. The plates were incubated at 37 C for 40 hours. The fluorescence intensity were measured at 0h, 8h, 16h, 24h, 32h and 40h time points using ViewLux plate reader during compound treatment.
For the compound `COC(=O)/C=C\C(=O)OC`, the Potency entry was “inactive”.
For `Cc1ccccc1C=O`, the Potency entry was “inactive”.
Still for that read-out and setting: with `O=C(O)Cc1c[nH]c2ccccc12` the entry was “inactive”.
For `NCCNCCNCCN`, the Potency entry is “inactive”.
As for `COc1ccc(N)c(OC)c1`, the Potency result was “inactive”.
For the compound `NC1CCCCC1N` (stereo not given), the Potency result is “inactive”.
Take `CCCCCCC(=O)O`: the Potency entry was “inactive”.
For `COc1c2ccoc2cc2oc(=O)ccc12`, the Potency result is “inactive”.
As to `Cc1ccc(Cl)cc1`, the Potency result was “inactive”.
As for `CCCN(CCC)C(=O)SCC`, the Potency entry is “inactive”.
For `CCCCC(=O)O`, the Potency entry was “inactive”.
As to `O=C(Cl)c1ccc(C(=O)Cl)cc1`, the Potency entry was “inactive”.
For `COc1ccccc1[N+](=O)[O-]`, the Potency entry was “inactive”.
Consider `CC[N+](CC)(CC(=O)Nc1c(C)cccc1C)Cc1ccccc1`, for which the Potency result is “inactive”.
Consider `Cc1cc(C)cc(O)c1`, for which the Potency result was “inactive”.
With `CC(=O)CC(=O)N(C)C`, the Potency result was “inactive”.
Still for that read-out and setting: with `CC(=O)Nc1ccc(CC(=O)O)cc1` the entry was “inactive”.
As to `O=[N+]([O-])c1cc(C(F)(F)F)ccc1Cl`, the “cytotoxicity increase” value was -2.37% (inactive).
On to `CCCCCCCCO`, for which the Potency entry was “inactive”.
On the same count and under the same terms, with `CC(COCC(C)OC(=O)c1ccccc1)OC(=O)c1ccccc1` (stereo not given) the entry was “inactive”.
Regarding `Cc1ccc(C)c(S(=O)(=O)O)c1`, the Potency result is “inactive”.
On the same count and under the same terms, with `c1cnc2c(c1)ccc1cccnc12` the entry was “inactive”.
On the same count and under the same terms, then `CC(=O)c1nccs1`, with “inactive”.
In the case of `Cc1ccncc1`, the Potency result was “inactive”.
As for `O=C(O)C1=NN(c2ccc(S(=O)(=O)O)cc2)C(=O)C1`, the Potency entry is “inactive”.
Regarding `CC(=O)OCc1ccc2c(c1)OCO2`, the Potency entry is “inactive”.
Turning to `C=C1C[C@]23C[C@@]1(O)CC[C@H]2[C@@]12C=C[C@H](O)[C@@](C)(C(=O)O1)[C@H]2[C@@H]3C(=O)O`, the Potency entry was “inactive”.
Turning to `OCC(CO)(CO)CO`, the Potency entry is “inactive”.
Turning to `CC(C=O)Cc1ccc(C(C)(C)C)cc1` (stereo not given), the “cytotoxicity increase” value was 18.1% (inactive).
Take `Nc1cccc(C(F)(F)F)c1`: the “cytotoxicity increase” value is -10.4% (inactive).
As to `COc1ccc([C@@H]2CC(=O)c3c(O)cc(O[C@@H]4O[C@H](CO[C@@H]5O[C@@H](C)[C@H](O)[C@@H](O)[C@H]5O)[C@@H](O)[C@H](O)[C@H]4O)cc3O2)cc1OC`, the Potency result is “inactive”.
For `CCOC(=O)c1ccc(O)cc1`, the Potency result is “inactive”.
The same measure, in the same setting: with `CCCCCC(C)=O` the entry was “inactive”; with `Cc1cc(CC(=O)O)n(C)c1C(=O)c1ccc(Cl)cc1`, “inactive”.
Same read-out and setting: with `Cc1cc(C)c(O)c(C)c1` the entry was “inactive”; with `CC1=CC(=O)CC(C)(C)C1`, 40 µM (active) and inactive; with `CC(=O)OCCC(C)C`, “inactive”.
In the case of `CCCCCCCCC(=O)O`, the Potency result was “inactive”.
Same read-out and setting: then `C1CCCNCC1`, with “inactive”; and `OCCOCCOCCOCCOCCO`, with “inactive”.
